In article PMC7826789 (International Journal of Molecular Sciences, 2021):

What was measured:
Conditions in all cases: Compound Concentration (nM):1000
BRSK2 = test system: BRSK2
BTK = test system: BTK
BUB1 = test system: BUB1
CAMK1B = test system: T1, CAMK1B
T1 construct: gene PNCK

CAMK1D = test system: CAMK1D
CAMK1G = test system: CAMK1G
CAMK1 = test system: CAMK1
CAMK2A = test system: CAMK2A
CAMK2B = test system: CAMK2B
CAMK2D = test system: CAMK2D
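Note: KINOMEscan scanMAX binding as percent activity remaining versus control; lower means stronger binding.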

SMILES | Percent Control (BRSK2) [%] | Percent Control (BTK) [%] | Percent Control (BUB1) [%] | Percent Control (CAMK1B) [%] | Percent Control (CAMK1D) [%] | Percent Control (CAMK1G) [%] | Percent Control (CAMK1) [%] | Percent Control (CAMK2A) [%] | Percent Control (CAMK2B) [%] | Percent Control (CAMK2D) [%]
Cl.O=C(Nc1ccc(Oc2ccc3[nH]c(NC(=O)c4ccco4)nc3c2)cc1)Nc1cc(C(F)(F)F)ccc1F [GW683134A] | 98 | 95 | 95 | 100 | 100 | 100 | 59 | 85 | 79 | 100
NS(=O)(=O)c1ccc(N/N=C2\C(=O)Nc3ccc(Cl)cc32)cc1 [GW280670X] | 86 | 100 | 100 | 100 | 100 | 100 | 100 | 100 | 100 | 100
CN(C)CCNC(=O)Nc1ccc(N(C)c2ccnc(Nc3ccc(CS(C)(=O)=O)cc3)n2)cc1.Cl [GW830900A] | 96 | 74 | 55 | 93 | 91 | 100 | 100 | 92 | 84 | 93
COc1ccc2c(-c3ccnc(Nc4cccc(OC(F)(F)F)c4)n3)cnn2n1 [GW810372X] | 77 | 84 | 86 | 100 | 100 | 100 | 100 | 100 | 100 | 100
COc1cc2ncn(-c3cc(O[C@H](C)c4ccccc4Cl)c(C(N)=O)s3)c2cc1OC [GSK237701A] | 47 | 53 | 56 | 87 | 91 | 93 | 86 | 89 | 100 | 82
COc1cc(N2CCN(C(C)C)CC2)ccc1Nc1nc(Nc2ccc(F)cc2C(=O)NC[C@@H](O)CO)c2cc[nH]c2n1 [GSK1392956A] | 100 | 100 | 88 | 60 | 40 | 75 | 73 | 69 | 64 | 87
Cl.c1ccc(Cc2nc3ccc(Nc4ncnc5ccccc45)cc3[nH]2)cc1 [GR269666A] | 91 | 100 | 100 | 89 | 100 | 100 | 90 | 93 | 99 | 100
COc1cc(/C=N/Nc2ncnc3[nH]ncc23)ccc1O [GW578748X] | 61 | 44 | 23 | 83 | 85 | 100 | 100 | 80 | 100 | 96
COc1cc(C)c(N(C)C(=O)CN(C)C)cc1Nc1nc(Nc2cccc(F)c2C(N)=O)c2cc[nH]c2n1 [GSK2219385] | 93 | 100 | 90 | 85 | 87 | 95 | 97 | 89 | 93 | 82
CCc1ccc(Oc2nccc(-c3c(-c4ccc(F)cc4)ncn3C3CCNCC3)n2)cc1 [SB-242719] | 100 | 100 | 73 | 100 | 86 | 100 | 90 | 67 | 63 | 100
COc1cccc(-c2c[nH]c3c(N/N=C/c4ccncc4)ncnc23)c1 [GW814408X] | 92 | 77 | 50 | 95 | 100 | 97 | 100 | 77 | 81 | 84
Cl.O=S1CCN(Cc2ccc(-c3ccc4ncnc(Nc5ccc(OCc6ccccc6)c(F)c5)c4c3)o2)CC1 [GW576924A] | 85 | 100 | 100 | 100 | 100 | 100 | 100 | 100 | 100 | 100
COc1ccc(COc2ccc(Cc3cnc(N)nc3N)cc2OC)cc1 [GW632580X] | 55 | 96 | 100 | 100 | 95 | 96 | 100 | 90 | 96 | 89
O=C1Nc2ccc(C(=O)c3ccco3)cc2C1=Cc1cc(Cl)c(O)c(Cl)c1 [GW406108X] | 100 | 87 | 50 | 100 | 81 | 77 | 63 | 25 | 44 | 55
NS(=O)(=O)c1ccc(Nc2ncc(-c3ccccc3)o2)cc1 [GW572399X] | 100 | 96 | 80 | 100 | 100 | 100 | 78 | 94 | 100 | 100
C[C@@H](Oc1cc(-n2cnc3ccc(OC4CCN(C)CC4)cc32)sc1C(N)=O)c1ccccc1Cl [GSK579289A] | 56 | 92 | 88 | 100 | 61 | 81 | 55 | 74 | 80 | 52
Cc1cc(O)cc(C)c1/C=C/c1cncc(C(N)=O)c1 [GW435821X] | 50 | 100 | 100 | 100 | 100 | 100 | 91 | 100 | 100 | 100
